From PubChem BioAssay AID1159580 (chemical genetic matrix, 2015)
Hit rate of the full screen: of about 5,500 compounds, about 2,000 (36%) were called active. About 18% were inconclusive and are not listed. No stated cut-off is given here; in the data, active means normalized growth mostly below about 0.91 (no sharp cut-off); inconclusive means no clear call, values can overlap the other calls; inactive means mostly above about 0.92. Some of the results follow.

Test: chemical genetic growth profiling, strain panel (AID 1159580);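 further: tested at 20 µM; growth read once vehicle control cultures reached saturation at 30 °C; 1 = growth at the plate median or of vehicle wells; lower values mean less growth of the strain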
Conditions: growth OD

Measured: normalized growth

CC(=O)O[C@H]1C[C@@H](O)C(C)(C)C2C[C@@H](OC(C)=O)[C@]3(C)C(CC[C@@]4(C)[C@H](c5ccoc5)OC(=O)C5OC543)[C@]21C (stereo partly specified)
inactive: S. cerevisiae deletion strains, locus YJL187C, strain SWE1, hits give low values 0.996 | S. cerevisiae deletion strains, locus YJR066W, strain TOR1, hits give low values 0.928 | S. cerevisiae deletion strains, locus YKL009W, strain mrt4, hits give low values 0.954 | S. cerevisiae deletion strains, locus YKL068W, hits give low values 0.976 | S. cerevisiae deletion strains, locus YKL085W, strain MDH1 (second series), hits give low values 0.974 | S. cerevisiae deletion strains, locus YKL085W, strain MDH1, hits give low values 0.974 | S. cerevisiae deletion strains, locus YKL160W, strain elf1, hits give low values 1.01 | S. cerevisiae deletion strains, locus YKR001C, strain vps1, hits give low values 0.983 | S. cerevisiae deletion strains, locus YKR026C, strain gcn3, hits give low values 1.01 | S. cerevisiae deletion strains, locus YKR091W, strain srl3, hits give low values 1.01 | S. cerevisiae deletion strains, locus YLL001W, strain dnm1, hits give low values 0.998 | S. cerevisiae deletion strains, locus YLL026W, hits give low values 1.01 | S. cerevisiae deletion strains, locus YLL041C, strain sdh2, hits give low values 0.999 | S. cerevisiae deletion strains, locus YLR027C, strain aat2, hits give low values 1.01 | S. cerevisiae deletion strains, locus YLR039C, strain RIC1, hits give low values 1.04 | S. cerevisiae deletion strains, locus YLR058C, strain SHM2, hits give low values 0.967 | S. cerevisiae deletion strains, locus YLR102C, strain apc9, hits give low values 0.984 | S. cerevisiae deletion strains, locus YLR113W, strain HOG1, hits give low values 1.02 | S. cerevisiae deletion strains, locus YLR221C, strain rsa3, hits give low values 1.01 | S. cerevisiae deletion strains, locus YLR258W, strain gsy2, hits give low values 1 | S. cerevisiae deletion strains, locus YLR262C, strain YPT6 (second series), hits give low values 1.01 | S. cerevisiae deletion strains, locus YLR262C, strain YPT6, hits give low values 1.02 | S. cerevisiae deletion strains, locus YLR268W, strain sec22, hits give low values 0.977 | S. cerevisiae deletion strains, locus YLR320W, strain mms22, hits give low values 1.02 | S. cerevisiae deletion strains, locus YLR330W, strain CHS5, hits give low values 0.992 | S. cerevisiae deletion strains, locus YLR342W, strain FKS1 (second series), hits give low values 0.988 | S. cerevisiae deletion strains, locus YLR342W, strain FKS1, hits give low values 1.01 | S. cerevisiae deletion strains, locus YLR357W, strain rsc2, hits give low values 1.04 | S. cerevisiae deletion strains, locus YLR370C, strain arc18, hits give low values 0.999 | S. cerevisiae deletion strains, locus YLR371W, strain rom2, hits give low values 0.988 | S. cerevisiae deletion strains, locus YLR384C, strain iki3, hits give low values 0.999 | S. cerevisiae deletion strains, locus YLR418C, strain cdc73, hits give low values 0.979 | S. cerevisiae deletion strains, locus YML016C, strain PPZ1, hits give low values 0.975 | S. cerevisiae deletion strains, locus YML032C, strain rad52, hits give low values 0.991 | S. cerevisiae deletion strains, locus YML120C, strain ndi1, hits give low values 1.01 | S. cerevisiae deletion strains, locus YML124C, strain tub3, hits give low values 0.986 | S. cerevisiae deletion strains, locus YMR058W, strain fet3, hits give low values 1.01 | S. cerevisiae deletion strains, locus YMR078C, strain ctf18, hits give low values 0.988 | S. cerevisiae deletion strains, locus YMR125W, strain sto1, hits give low values 1 | S. cerevisiae deletion strains, locus YMR129W, hits give low values 1.03 | S. cerevisiae deletion strains, locus YMR205C, strain PFK2, hits give low values 1.01 | S. cerevisiae deletion strains, locus YMR223W, strain ubp8, hits give low values 0.991 | S. cerevisiae deletion strains, locus YMR231W, strain pep5, hits give low values 0.988 | S. cerevisiae deletion strains, locus YMR307W, strain GAS1, hits give low values 0.964 | S. cerevisiae deletion strains, locus YNL067W, strain RPL9B, hits give low values 1.02 | S. cerevisiae deletion strains, locus YNL071W, strain lat1, hits give low values 1 | S. cerevisiae deletion strains, locus YNL183C, strain NPR1, hits give low values 0.946 | S. cerevisiae deletion strains, locus YNL209W, strain ssb2, hits give low values 0.995 | S. cerevisiae deletion strains, locus YNL233W, strain BNI4, hits give low values 1 | S. cerevisiae deletion strains, locus YNL248C, strain rpa49, hits give low values 1 | S. cerevisiae deletion strains, locus YNL250W, strain rad50, hits give low values 1.02 | S. cerevisiae deletion strains, locus YNL271C, strain bni1, hits give low values 0.989 | S. cerevisiae deletion strains, locus YNL298W, strain CLA4, hits give low values 0.992 | S. cerevisiae deletion strains, locus YNL307C, strain MCK1, hits give low values 0.995 | S. cerevisiae deletion strains, locus YNL322C, strain KRE1 (second series), hits give low values 1.02 | S. cerevisiae deletion strains, locus YNR049C, strain mso1, hits give low values 0.999 | S. cerevisiae deletion strains, locus YNR052C, strain pop2, hits give low values 0.987 | S. cerevisiae deletion strains, locus YOL006C, strain TOP1, hits give low values 0.989 | S. cerevisiae deletion strains, locus YOL012C, strain htz1 0.76 | S. cerevisiae deletion strains, locus YOL147C, strain pex11, hits give low values 0.99 | S. cerevisiae deletion strains, locus YOR001W, strain rrp6, hits give low values 1.03 | S. cerevisiae deletion strains, locus YOR061W, strain CKA2, hits give low values 0.966 | S. cerevisiae deletion strains, locus YOR069W, strain VPS5, hits give low values 0.998 | S. cerevisiae deletion strains, locus YOR070C, strain gyp1, hits give low values 1.01 | S. cerevisiae deletion strains, locus YOR080W, strain dia2, hits give low values 0.998 | S. cerevisiae deletion strains, locus YOR083W, strain WHI5, hits give low values 1.01 | S. cerevisiae deletion strains, locus YOR106W, strain vam3, hits give low values 1 | S. cerevisiae deletion strains, locus YOR136W, strain idh2, hits give low values 0.979 | S. cerevisiae deletion strains, locus YOR144C, strain elg1, hits give low values 0.989 | S. cerevisiae deletion strains, locus YOR184W, strain ser1, hits give low values 0.967 | S. cerevisiae deletion strains, locus YOR231W, strain MKK1, hits give low values 0.984 | S. cerevisiae deletion strains, locus YOR265W, strain rbl2, hits give low values 1 | S. cerevisiae deletion strains, locus YOR270C, strain vph1, hits give low values 0.967 | S. cerevisiae deletion strains, locus YOR290C, strain snf2, hits give low values 1 | S. cerevisiae deletion strains, locus YOR316C, strain cot1, hits give low values 0.989 | S. cerevisiae deletion strains, locus YPL051W, strain arl3, hits give low values 1.02 | S. cerevisiae deletion strains, locus YPL078C, strain atp4, hits give low values 0.997 | S. cerevisiae deletion strains, locus YPL106C, strain sse1, hits give low values 1.02 | S. cerevisiae deletion strains, locus YPL240C, strain hsp82, hits give low values 1.01 | S. cerevisiae deletion strains, locus YPL256C, strain CLN2, hits give low values 0.944 | S. cerevisiae deletion strains, locus YPR119W, strain clb2, hits give low values 0.985 | S. cerevisiae deletion strains, locus YPR141C, strain kar3, hits give low values 0.986 | S. cerevisiae deletion strains, locus YPR163C, strain tif3, hits give low values 0.982 | S. cerevisiae deletion strains, locus YPR167C, strain met16, hits give low values 0.987 | S. cerevisiae deletion strains, strain wtn01, hits give low values 0.968 | S. cerevisiae strains, strain wild type, hits give low values 0.988
